Compound activity: PubChem, The Scripps Research Institute Molecular Screening Center
Compounds with a hit are over-represented: about 3.4% of the library has one in this group of screens.
TEAD-YAP block – TEAD-YAP interaction inhibition, primary screen, TEAD-YAP interaction inhibitor project, luminescence, HEK-TIYL cells. TEAD-Gal4/YAP UAS-luciferase luminescence. inhibition, % at 9.12 µM. 1.4% of 640,000 active; in the data active = inhibition above about 32%;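 note: 0% = median of test compound wells and 100% = reference inhibitor wells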
MITF inh – MITF inhibitors, primary screen, biochemical, AlphaScreen, human | AlphaScreen MITF homodimerization, bead proximity signal | inhibition, % at 2.6 µM | 0.91% of 650,000 active | AID 1259374, 2018; in the data active = inhibition above about 50%;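 note: 0% = vehicle wells with protein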
GPR151 activ – activators of human GPR151, primary screen, cell-based, PathHunter beta-arrestin, luminescence | PathHunter beta-arrestin GPR151 cells | activation, % at 11.2 µM | 1% of 650,000 active; in the data active = activation above about 4.9%;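 note: 0% = median of compound wells and 100% = cells with positive control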
Target sequence (Q8TDV0 whole entry, looked up): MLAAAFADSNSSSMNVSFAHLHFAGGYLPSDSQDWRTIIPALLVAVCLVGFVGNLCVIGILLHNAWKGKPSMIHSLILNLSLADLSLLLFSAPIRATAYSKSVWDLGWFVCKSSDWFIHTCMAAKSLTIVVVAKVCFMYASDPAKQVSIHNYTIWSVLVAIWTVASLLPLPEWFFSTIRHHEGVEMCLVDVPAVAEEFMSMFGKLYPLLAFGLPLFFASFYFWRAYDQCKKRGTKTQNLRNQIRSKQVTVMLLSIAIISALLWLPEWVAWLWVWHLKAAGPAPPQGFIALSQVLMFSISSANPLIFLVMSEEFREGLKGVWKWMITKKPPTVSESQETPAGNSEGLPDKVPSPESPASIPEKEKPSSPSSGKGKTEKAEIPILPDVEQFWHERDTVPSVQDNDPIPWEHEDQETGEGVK
FBW7 activator – FBW7 E3 ligase activators, primary screen, biochemical, AlphaScreen, human. F-box/WD repeat-containing protein 7 (Homo sapiens), Q969H0. AlphaScreen FBW7–phospho-cyclin E peptide binding, activator screen. normalized activity (activation), % at 26.1 µM. 0.13% of 650,000 active; in the data active = normalized activity above about 1.9%;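 note: purified mutant Fbw7 with reduced substrate affinity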
* hit, by the source's call; . = no result given.

SMILES	TEAD-YAP block	MITF inh	GPR151 activ	FBW7 activator
Cc1ccc(-n2ncc3c(SCC(=O)NCc4ccco4)ncnc32)c(C)c1	38.7*	6.0	-1.5	0.2
CC(C)n1cnc2c(NCCc3ccc(O)cc3)nc(-c3ccccc3)nc21	14.9	2.3	-1.1	-0.1
O=C(CN1CCC(NC(=O)C2CCCCC2)CC1)Nc1ccc(F)cc1	-8.0	-1.0	1.0	0.0
Cc1ccc(NC(=O)NCc2noc3ccccc23)nc1	4.2	4.3	-1.5	0.0
COc1ccccc1C(=O)Nc1ccc2nc(SC(C)c3ccccc3)sc2c1 (stereo unspecified)	53.9*	-3.7	2.6	-0.1
Cc1ccc(-n2ncc3c(N4CCOCC4)ncnc32)cc1Cl	92.4*	-4.0	-3.5	-0.2
CC1CCCCN1S(=O)(=O)c1ccc(NC(=O)CSc2nc3ccccc3o2)cc1 (stereo unspecified)	-1.0	8.4	-0.5	0.2
COc1ccccc1C(=O)NCCn1cc(SCC(=O)Nc2ccc3c(c2)OCCO3)c2ccccc21	6.5	-11.6	0.7	-0.1
Oc1cc(O)c2c(c1)O[C@H](c1cc(O)c(O)c(O)c1)[C@H](O)C2	-6.3	86.6*	0.0	0.0
Cc1ccc(C(=O)NCCc2cn3ccsc3n2)cc1	-36.5	-3.7	0.2	0.1
COc1ccc(C=O)cc1COc1ccccc1F	-0.4	-3.9	0.0	2.1*
Cc1ccc2cc3cc(C(=O)NCCO)sc3nc2c1	-33.8	7.4	-1.6	1.8
c1ccc(-c2cc(-c3ccccc3)[n+](CCc3c[nH]c4ccccc34)c(-c3ccccc3)c2)cc1	70.2*	10.0	2.3	-0.1
O=C(NCCc1ccccc1)N1CCC(c2nnc(C3CC3)s2)CC1	-11.0	-6.7	2.1	2.6*
Cc1ccc(C(=O)Nc2nc3ccccc3n2C)cc1	41.2*	15.9	-2.6	-0.5
O=C(Nc1nc2ccccc2s1)c1ccccc1O	-22.9	-1.4	0.2	0.1
COC(=O)Cn1cnc2c1c(=O)[nH]c(=O)n2C	3.4	6.5	-1.1	-0.1
O=C(C1CC12CCN(Cc1ccc3c(c1)OCO3)CC2)N1CCN(Cc2ccccn2)CC1 (stereo unspecified)	5.5	10.2	0.8	0.0
O=C(NCc1nnc(SCc2ccccc2)o1)c1ccc(F)cc1	58.3*	7.1	-1.2	0.1
Cc1ccc(NC(=O)/C=C/c2cccs2)cc1[N+](=O)[O-]	-65.1	1.3	1.3	-0.1
O=C(/C=C/c1ccccc1)N1CCCc2ccccc21	-27.4	3.2	2.0	0.0
CCCCCOc1ccccc1C(O)CC#CCCCC(=O)OC (stereo unspecified)	.	-6.4	-2.7	.
CCCCOc1ccc(/C=C2\N=C(c3ccccc3Br)OC2=O)cc1	-0.4	5.3	0.2	-0.1
CCN(Cc1ccccc1)S(=O)(=O)c1cc(C(=O)Nc2ccc(Cl)c(Cl)c2)ccc1F	54.9*	11.8	1.1	0.3
Cn1c(NC(=O)c2ccc(Cl)c(Cl)c2)nc2ccccc21	-19.9	22.4	0.2	0.2
SMILES	TEAD-YAP block	MITF inh	GPR151 activ	FBW7 activator
COc1ccc(-n2c(SCc3ccccc3)nc3c(c2=O)C2(CCCC2)Cc2ccccc2-3)cc1	-2.6	2.9	1.4	0.1
COC(=O)COc1ccc(NS(=O)(=O)c2ccc(NC(C)=O)cc2)cc1	3.9	9.2	-0.9	0.8
COc1cc(Nc2nc(NCCO)c3ncn(-c4ccccc4)c3n2)cc(OC)c1OC	27.8	0.3	0.4	0.0
O=C(Nc1sc2c(c1C(=O)O)CCC2)c1ccc(Br)cc1	3.8	3.9	1.0	0.1
CN(C)CCNC(=O)c1ccc(-c2cnc3c(Nc4ccc5[nH]ccc5c4)nccn23)cc1	38.8*	-41.4	-1.4	-0.1
Cc1cccc(C(=O)Nc2cc(C)nn2-c2nc(C)cc(=O)[nH]2)c1	0.5	6.0	0.1	-0.1
CCNc1ccc(C(=O)N/N=C(\C)c2cccs2)cc1[N+](=O)[O-]	50.2*	15.5	-0.7	-0.1
